Hits are enriched below; roughly 10% of the tested compounds scored in any of these assays.
JMJD2A Tudor inh – qHTS Assay for Inhibitors of JMJD2A-Tudor Domain; Lysine-specific demethylase 4A (Homo sapiens), O75164; AlphaScreen JMJD2A-Tudor / H3K4me3 peptide binding; Potency, µM (titrated, usually from 114 µM), inactives show top-dose activity change, negative = inhibition, hits mostly inhibitors; 390,000 tested, 4.4% active; AID 504339, 2011; note: potency is the fitted concentration of half-maximal effect; % is set by controls: 0 for no effect and ±100 for the full control effect; nearly all actives have a fitted effect of over 50% in size
BAZ2B inh – qHTS Assay for Inhibitors of BAZ2B | Bromodomain adjacent to zinc finger domain protein 2B (Homo sapiens), Q9UIF8 | AlphaScreen BAZ2B-H3K14Ac peptide displacement | Potency, µM (top dose mostly 114 µM), inactives show at the top dose activity change, negative = inhibition, hits mostly inhibitors | 360,000 tested, 4.4% active | AID 504333, 2011; note: potency is the fitted concentration of half-maximal effect; % is set by controls: 0 for no effect and ±100 for the full control effect; nearly all actives have a fitted effect of over 60% in size
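Complex of BAZ2B and biotin-H3K14Ac (50 nM apiece) forms over 30 min at RT, then faces library compounds up to 110 uM for another 30 min; AlphaScreen beads added, 20 min dark incubation, luminescence read.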
G9a inh – qHTS Assay for Inhibitors of Histone Lysine Methyltransferase G9a; G9a H3K9 monomethylation, AlphaScreen, 2 h; Potency, µM (doses to about 102 µM), for inactives: at the highest dose activity, negative = inhibition, hits mostly inhibitors; 350,000 tested, 8.8% active; note: potency is the fitted concentration of half-maximal effect; % is set by controls: 0 for no effect and ±100 for the full control effect; nearly all actives have a fitted effect of over 75% in size
Target sequence (Q96KQ7 913-1193 limits assumed): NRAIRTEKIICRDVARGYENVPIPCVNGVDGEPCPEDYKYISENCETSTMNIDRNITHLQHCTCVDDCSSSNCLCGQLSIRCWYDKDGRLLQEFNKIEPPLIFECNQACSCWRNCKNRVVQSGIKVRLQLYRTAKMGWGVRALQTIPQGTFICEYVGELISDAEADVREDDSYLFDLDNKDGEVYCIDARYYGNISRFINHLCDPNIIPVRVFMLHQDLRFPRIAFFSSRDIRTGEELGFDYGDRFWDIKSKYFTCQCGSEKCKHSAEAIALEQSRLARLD
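Quantitative HTS format: methyltransferase activity on a biotin-tagged H3K9 peptide is measured by AlphaScreen, using a rabbit anti-monomethyl-H3K9 antibody with streptavidin donor and anti-IgG acceptor beads. Final levels are 20 nM enzyme, 500 nM peptide, 20 uM SAM; 2 h RT.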
HP1b chromo inh – HTS for Inhibitors of HP1-beta Chromodomain Interactions with Methylated Histone Tails; AlphaScreen HP1-beta / biotin-H3K9me3 peptide binding; AID 540317, 2011; 390,000 tested, 0.56% active; Potency, µM (series often up to 114 µM), for the others: top-dose activity change, negative = inhibition, most hits filed as inhibitors; note: potency is the fitted concentration of half-maximal effect; nearly all actives have a fitted effect of over 70% in size
Target sequence (P83916 whole entry, looked up): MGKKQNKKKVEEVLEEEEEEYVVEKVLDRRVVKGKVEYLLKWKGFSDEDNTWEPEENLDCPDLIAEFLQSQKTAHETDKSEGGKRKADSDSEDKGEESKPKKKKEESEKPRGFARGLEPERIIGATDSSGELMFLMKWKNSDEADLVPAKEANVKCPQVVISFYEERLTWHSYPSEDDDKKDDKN
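HP1-beta protein (50 nM final) preincubated 30 min at room temperature with biotinylated H3(1-18)K9me3 peptide (50 nM) in PBS pH 7.4, 0.01% Tween-20, then compound added for 30 min. AlphaScreen streptavidin donor/nickel chelate acceptor beads (10 ug/mL final), 30 min dark, luminescence read.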
Six1-Eya2 inh – qHTS Assay for Inhibitors of the Six1/Eya2 Interaction. AlphaScreen GST-Six1/His-Eya2 binding, biochemical; active compounds read low. activity change, % (no concentration beside the values). 360,000 tested, 0.56% active. AID 651725, 2012; in the data active = activity change below about -65%; inconclusive = mostly about -30% to -63%; note: % is set by controls: 0 for no effect and ±100 for the full control effect
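AlphaScreen with GST-Six1 and His-Eya2 (5X mix: 250 nM and 500 nM), glutathione donor and nickel acceptor beads; buffer 50 mM Tris pH 8.0, 300 mM NaCl, 1 mM TCEP; 1 h at 37 C in the dark.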
CtBP-E1A blk – qHTS Assay for Inhibitors of the CtBP/E1A Interaction; AlphaScreen GST-E1A/His-CtBP binding, 1536-well; active compounds read low; activity change, % (test concentration not listed); 340,000 tested, 0.49% active; AID 651724, 2012; in the data active = activity change below about -65%; inconclusive = mostly about -30% to -63%; note: % is set by controls: 0 for no effect and ±100 for the full control effect
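AlphaScreen with 125 nM GST-E1A and 125 nM His-CtBP (5X stocks) in Tris pH 8.0, 300 mM NaCl, BSA, Tween 20, TCEP. Compounds preincubated 2 h at 37 deg C, then glutathione donor/nickel acceptor beads added for 1 h at 37 deg C in dark.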
* marks the source's active call; other numbers are inactive results; [ ] = remark or other dose. Unless noted, calls come from the whole dose curve; as a rule, active = well fitted inhibition curve with a large enough effect; inconclusive = small, poorly fitted or top-dose-only effect; inactive = no such curve, though single readings can be large or run the other way.

`COc1ccc2cc(C3CC(c4ccco4)=NN3S(=O)(=O)c3ccccc3)c(Cl)nc2c1` (centres undefined) gave JMJD2A Tudor inh -23%, BAZ2B inh -35%, G9a inh inconclusive, HP1b chromo inh 8%, Six1-Eya2 inh -22 and CtBP-E1A blk -10.
For O=C(OCC(=O)N1CCN(C(=O)c2ccco2)CC1)c1cc(F)c(F)cc1Cl the results were JMJD2A Tudor inh -5%, HP1b chromo inh 10%[57 µM], Six1-Eya2 inh 4 and CtBP-E1A blk 2.
Screening C/C=C/c1ccc(OCCCNC)c(OC)c1 returned JMJD2A Tudor inh 1.1µM*, BAZ2B inh 50µM*, G9a inh 16µM*, HP1b chromo inh inconclusive, Six1-Eya2 inh -1 and CtBP-E1A blk -2.
`Cc1cc([N+](=O)[O-])ccc1N1C(=O)c2ccc(C(=O)Nc3ccccc3C(=O)O)cc2C1=O` gave JMJD2A Tudor inh -27%, BAZ2B inh -22%, G9a inh inconclusive, HP1b chromo inh 12% and Six1-Eya2 inh -15.
`CCOc1ccc2nc(NC(=O)C(CCSC)NS(=O)(=O)c3cccs3)sc2c1` (centres undefined) gave JMJD2A Tudor inh 56µM*, BAZ2B inh inconclusive, G9a inh inconclusive, HP1b chromo inh 45%, Six1-Eya2 inh -11 and CtBP-E1A blk 2.
`CCNCc1nc2cc(OC)c(OC)cc2c(=O)[nH]1` gave JMJD2A Tudor inh -13%, BAZ2B inh 50µM*, G9a inh inconclusive, HP1b chromo inh 33%, Six1-Eya2 inh -7 and CtBP-E1A blk -7.
CC(C)c1ccccc1-n1cc[nH]c1=S was read as JMJD2A Tudor inh 22µM*, BAZ2B inh inconclusive, G9a inh 4µM*, HP1b chromo inh 23%, Six1-Eya2 inh 1 and CtBP-E1A blk -6.
For COCCN1C(=O)C(=O)/C(=C(/O)c2ccc(S(=O)(=O)N3CCOCC3)cc2)C1c1ccc(O)cc1 (centres undefined) the results were JMJD2A Tudor inh 3%, BAZ2B inh inconclusive, G9a inh 71µM*, HP1b chromo inh 17%, Six1-Eya2 inh -6 and CtBP-E1A blk 5.
For CCc1ccc(-c2nc(NC(=S)NC(=O)c3cccs3)sc2C)cc1 the results were JMJD2A Tudor inh -22%, BAZ2B inh 4%, G9a inh -3%[59 µM], HP1b chromo inh -12%, Six1-Eya2 inh 1 and CtBP-E1A blk 2.
CCN(C(=O)C1CCN(S(=O)(=O)c2c(C)noc2/C=C/c2ccc(C)cc2)CC1)c1cccc(C)c1 was read as JMJD2A Tudor inh -9%, BAZ2B inh -1%, G9a inh 4%[59 µM] and HP1b chromo inh 23%[57 µM].
For C/C(=N\NC(=O)CSc1nc2ccccc2o1)c1cccc(O)c1 the results were JMJD2A Tudor inh -21%, BAZ2B inh -5%, G9a inh -5%, HP1b chromo inh 18%[57 µM] and Six1-Eya2 inh -4.
Screening N#Cc1c(SCC(=O)Nc2ccccc2C(F)(F)F)sc2c(O)cc(=O)[nH]c12 returned JMJD2A Tudor inh -14%, BAZ2B inh -24%, G9a inh -15%[59 µM], HP1b chromo inh 14%, Six1-Eya2 inh -5 and CtBP-E1A blk 3.
`O=C(COC(=O)c1ccccc1SCC(=O)NC1CCS(=O)(=O)C1)NC1CCS(=O)(=O)C1` (centres undefined) gave JMJD2A Tudor inh 1%, BAZ2B inh -15%, G9a inh 17%, HP1b chromo inh 41%, Six1-Eya2 inh -3 and CtBP-E1A blk 10.
CCN(Cc1ccccc1)S(=O)(=O)c1cc(Br)cc2c1N(C(=O)C1CC1)CC2 was read as JMJD2A Tudor inh -19%, BAZ2B inh 5%, G9a inh -4%[59 µM] and HP1b chromo inh 16%.
